Results reported in PubChem BioAssay (NCATS).
“And” between values parts separate entries of the source, which are not always exact repeats. Identical values can stand only once. Records with an inconclusive call do not appear. The source made the active and inactive calls. The call rests on the fitted dose curve; in most records, active means well fitted inhibition curve with a large enough effect; inconclusive means small, poorly fitted or top-dose-only effect; inactive means flat fitted curve, though single readings scatter.

What was measured:
JCK = assay: qHTS profiling for inhibitors of Plasmodium falciparum proliferation (AID 504749); further: potency means the concentration at half of the fitted maximal effect; conditions: P. falciparum in erythrocytes, SYBR Green DNA, 72 h; series mostly up to 28.7 µM
In short: (§1)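 P. falciparum-infected erythrocytes (0.3% parasitemia, 2.5% hematocrit) incubated with compound 72 h at 37 C, 5% CO2. Parasite DNA detected by SYBR Green after lysis, overnight at room temperature; normalised to 0.29 uM artemisinin and DMSO.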

N140 = assay: as above; conditions: P. falciparum in erythrocytes, SYBR Green DNA, 72 h; series mostly up to 28.7 µM
In short: as §1

P93_24 = assay: as above; conditions: P. falciparum in erythrocytes, SYBR Green DNA, 72 h; series mostly up to 28.7 µM
In short: as §1

P94_40 = assay: as above; conditions: P. falciparum in erythrocytes, SYBR Green DNA, 72 h; series mostly up to 28.7 µM
In short: as §1

PAD = assay: as above; conditions: P. falciparum in erythrocytes, SYBR Green DNA, 72 h; series mostly up to 28.7 µM
In short: as §1

PC15 = assay: as above; conditions: P. falciparum in erythrocytes, SYBR Green DNA, 72 h; series mostly up to 28.7 µM
In short: as §1

PC26 = assay: as above; conditions: P. falciparum in erythrocytes, SYBR Green DNA, 72 h; series mostly up to 28.7 µM
In short: as §1

PC49 = assay: as above; conditions: P. falciparum in erythrocytes, SYBR Green DNA, 72 h; series mostly up to 28.7 µM
In short: as §1

SC27B = assay: as above; conditions: P. falciparum in erythrocytes, SYBR Green DNA, 72 h; series mostly up to 28.7 µM
In short: as §1

TAB109 = assay: as above; conditions: P. falciparum in erythrocytes, SYBR Green DNA, 72 h; series mostly up to 28.7 µM
In short: as §1

TAB113 = assay: as above; conditions: P. falciparum in erythrocytes, SYBR Green DNA, 72 h; series mostly up to 28.7 µM
In short: as §1

W2 = assay: as above; conditions: P. falciparum in erythrocytes, SYBR Green DNA, 72 h; series mostly up to 28.7 µM
In short: as §1

CRL-7250 = normal cell line; assay: Cytotoxic Profiling of Annotated Libraries Using Quantitative High-Throughput Screening (AID 1296008); conditions: Five cell lines viability, CellTiter-Glo ATP luminescence, 48-72 h; max response: stronger effect = lower value; further: potency means the concentration at half of the fitted maximal effect; on max response: on the % scale 0 is the no-effect control and ±100 the full control effect
In short: (§2)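 Cells exposed to compounds for 48 or 72 hr at 37 degrees Celsius. Viability read as ATP-coupled luminescence with CellTiter-Glo after 10 min at room temperature.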

HEK293 = assay: as above; conditions: Five cell lines viability, CellTiter-Glo ATP luminescence, 48-72 h; max response: stronger effect = lower value
In short: as §2

HaCat [1] = assay: as above; conditions: Five cell lines viability, CellTiter-Glo ATP luminescence, 48-72 h; max response: stronger effect = lower value
In short: as §2

KB-3-1 = assay: as above; conditions: Five cell lines viability, CellTiter-Glo ATP luminescence, 48-72 h; max response: stronger effect = lower value
In short: as §2

NIH3T3 = assay: as above; conditions: Five cell lines viability, CellTiter-Glo ATP luminescence, 48-72 h; max response: stronger effect = lower value
In short: as §2

HACAT [2] = assay: qHTS assay to identify novel small-molecules to repurpose for Merkel cell carcinoma treatment (AID 1296009); conditions: MCC and control cell lines, CellTiter-Glo viability, 72 h; at 44.8 µM (top of the series) unless noted
In short: (§3)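 Cells were treated for 72 hr at 37 degree celsius with compounds in 8- or 11-point dose response. Viability was read by CellTiter-Glo luminescence, normalized to no-cell (cytotoxicity) and DMSO controls.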

HEK293T = assay: as above; conditions: MCC and control cell lines, CellTiter-Glo viability, 72 h; at 44.8 µM (top of the series) unless noted
In short: as §3

TAB165 = assay: qHTS profiling for inhibitors of Plasmodium falciparum proliferation (AID 504749); further: potency means the concentration at half of the fitted maximal effect; conditions: P. falciparum in erythrocytes, SYBR Green DNA, 72 h; series mostly up to 28.7 µM
In short: as §1
Further: nearly all actives have a fitted effect of over 60% in size.

N=C(N=C(N)N)N1CCOCC1
inactive: Potency (JCK) | Potency (N140) | Potency (P93_24) | Potency (P94_40) | Potency (PAD) | Potency (PC15) | Potency (PC26) | Potency (PC49) | Potency (SC27B) | Potency (TAB109) | Potency (TAB113) | Potency (W2) | max response (CRL-7250) -16.7% and 0.819% | max response (HEK293) -13.7% and 0.579% | outcome (HaCat [1]) | max response (KB-3-1) -9.57% and 4.72% | max response (NIH3T3) -0.0574% and 2.52% | outcome (HACAT [2])

COc1ccccc1N1CCN(CCN(C(=O)C2CCCCC2)c2ccccn2)CC1
inactive: outcome (CRL-7250) | max response (HEK293) 3.7% | max response (HaCat [1]) 1.26% and -29.9% | max response (KB-3-1) -8.11% and 2.92% | max response (NIH3T3) -13.5% | outcome (NIH3T3)

OC(CN1CCN(c2cccc(Cl)c2)CC1)C(c1ccccc1)c1ccccc1 (stereo unspecified)
active: Potency (HEK293) 9.35 µM
inactive: max response (CRL-7250) -4.87% | max response (HaCat [1]) -65.8% and -1.92% | max response (KB-3-1) -12.1% and -1.2% | max response (NIH3T3) -14.3% | outcome (NIH3T3)

Nc1nc(OCc2ccccc2)c2[nH]cnc2n1
inactive: max response (CRL-7250) 0.448% | outcome (HEK293) | outcome (HaCat [1]) | max response (KB-3-1) 5.98% | outcome (NIH3T3) | outcome (HACAT [2]) | outcome (HEK293T)

Cc1c(OCC(F)(F)F)ccnc1CS(=O)c1nc2ccccc2[nH]1 (stereo unspecified)
inactive: Potency (JCK) | Potency (N140) | Potency (P93_24) | Potency (P94_40) | Potency (PAD) | Potency (PC15) | Potency (PC26) | Potency (PC49) | Potency (SC27B) | Potency (TAB109) | Potency (TAB113) | Potency (TAB165) | max response (CRL-7250) -8.7% and 2.17% | max response (HEK293) 3.36% | outcome (HaCat [1]) | max response (KB-3-1) -13.1% and -5.17% | max response (NIH3T3) 1.81% and 4.74% | outcome (HACAT [2])

CCCCC(CC)COC(=O)C(C#N)=C(c1ccccc1)c1ccccc1 (stereo unspecified)
active: Potency (SC27B) 8.91 µM | Potency (TAB165) 8.91 µM | Potency (W2) 6.75 µM | Potency (HEK293) 18.8 µM
inactive: Potency (JCK) | Potency (N140) | Potency (PAD) | Potency (PC26) | Potency (PC49) | max response (HaCat [1]) -0.998% | outcome (HaCat [1]) | outcome (KB-3-1) | max response (NIH3T3) -1.9% | outcome (NIH3T3) | outcome (HACAT [2])

C=C(c1ccc(C(=O)O)cc1)c1cc2c(cc1C)C(C)(C)CCC2(C)C
inactive: Potency (JCK) | Potency (N140) | Potency (P93_24) | Potency (P94_40) | Potency (PAD) | Potency (PC15) | Potency (PC26) | Potency (PC49) | Potency (SC27B) | Potency (TAB109) | Potency (TAB113) | Potency (TAB165)

O=C(O)c1cn(-c2ccc(F)cc2)c2cc(N3CCNCC3)c(F)cc2c1=O
inactive: Potency (JCK) | Potency (N140) | Potency (PAD) | Potency (PC15) | Potency (PC26) | Potency (PC49) | Potency (SC27B) | Potency (TAB113) | max response (CRL-7250) 3.53% and 1.39% | max response (HEK293) -4.73% | max response (HaCat [1]) -14.9% | max response (KB-3-1) 14.5% and 6.97% | max response (NIH3T3) -0.0226% and -6.36%
active: Potency (W2) 10.7 µM

O=C1c2ccccc2-c2n[nH]c3cccc1c23
inactive: Potency (JCK) | Potency (N140) | Potency (P93_24) | Potency (P94_40) | Potency (PAD) | Potency (PC15) | Potency (PC49) | Potency (SC27B) | Potency (TAB109) | Potency (TAB113) | Potency (TAB165) | max response (KB-3-1) -0.484%

Cc1cccc(C)c1OCC(=O)N[C@@H](Cc1ccccc1)[C@@H](O)C[C@H](Cc1ccccc1)NC(=O)[C@H](C(C)C)N1CCCNC1=O
active: Potency (JCK) 7.94 µM | Potency (N140) 708 nM | Potency (P93_24) 1.12 µM | Potency (P94_40) 2.51 µM | Potency (PAD) 891 nM | Potency (PC15) 3.98 µM | Potency (PC26) 1.9 µM | Potency (PC49) 2 µM | Potency (SC27B) 1.12 µM | Potency (TAB109) 2.82 µM | Potency (TAB113) 1.78 µM | Potency (TAB165) 1 µM | Potency (W2) 1.69 µM

CCCOc1ccc2nc(NC(=O)OC)[nH]c2c1
active: Potency (CRL-7250) 668 nM and 132 nM | Potency (HEK293) 0.15 µM | Potency (KB-3-1) 731 nM
inactive: Potency (JCK) | Potency (N140) | Potency (P93_24) | Potency (P94_40) | Potency (PAD) | Potency (PC15) | Potency (PC26) | Potency (PC49) | Potency (SC27B) | Potency (TAB109) | Potency (TAB113) | Potency (TAB165) | Potency (W2) | outcome (HaCat [1]) | outcome (HACAT [2])

CC(C)c1nc(CN(C)C(=O)N[C@H](C(=O)N[C@@H](Cc2ccccc2)C[C@H](O)[C@H](Cc2ccccc2)NC(=O)OCc2cncs2)C(C)C)cs1
inactive: max response (CRL-7250) -16.9% and 0.649% and -2.4% | max response (HaCat [1]) -41.4% and 3.85% | outcome (HaCat [1]) | max response (KB-3-1) -5.85% and -8.86% and 1.74% | max response (NIH3T3) -19.1% and 3.76% | outcome (NIH3T3) | outcome (HACAT [2])
